Measurements taken from PMC8384837, “Expanding the binding specificity for RNA recognition by a PUF domain”.

Columns and labels:
Test in all cases: yeast three-hybrid, YBZ-1, SC-Leu-His + 0.5 mM 3-AT, 4 days
Settings in all cases: tags: N-Gal4 AD-HA kept; label: inside an RPR1-promoter hybrid RNA with tandem MS2 sites; ssRNA
[1] = target: PUM1 PUF domain R1-YMR (Homo sapiens, UniProt Q14671 828-1176, S863Y;R864M;Q867R)
How it was run: (§1)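 Matching RNA elements and Pumilio-1 PUF domain libraries, randomized at the three base-contacting residues of every repeat, were co-expressed from a centromeric plasmid in strain YBZ-1 (LexA–MS2 coat fusion, HIS3 reporter). The repeat regions were PCR-amplified and Illumina-sequenced from cells grown four days on SC-Leu (input) or SC-Leu-His + 0.5 mM 3-AT (selection). The interaction score is the log change in variant frequency from input to selection. It is computed in log2, with a pseudocount of 1 for absent variants.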

[2] = target: PUM1 PUF domain R5-FRM (Homo sapiens, UniProt Q14671 828-1176, C1007F;Q1011M)
How it was run: as §1

[3] = target: PUM1 PUF domain R5-GMR (Homo sapiens, UniProt Q14671 828-1176, C1007G;R1008M;Q1011R)
How it was run: as §1

[4] = target: PUM1 PUF domain R8-KHW (Homo sapiens, UniProt Q14671 828-1176, N1122K;Y1123H;Q1126W)
How it was run: as §1

[5] = target: PUM1 PUF domain R8-TYK (Homo sapiens, UniProt Q14671 828-1176, N1122T;Q1126K)
How it was run: as §1

[6] = target: PUM1 PUF domain R7-RKL (Homo sapiens, UniProt Q14671 828-1176, S1079R;N1080K;E1083L)
How it was run: as §1

[7] = target: PUM1 PUF domain R7-KRL (Homo sapiens, UniProt Q14671 828-1176, S1079K;N1080R;E1083L)
How it was run: as §1

[8] = target: PUM1 PUF domain R4-PFV (Homo sapiens, UniProt Q14671 828-1176, N971P;H972F;Q975V)
How it was run: as §1

[9] = target: PUM1 PUF domain R3-APA (Homo sapiens, UniProt Q14671 828-1176, C935A;R936P;Q939A)
How it was run: as §1

[10] = target: PUM1 PUF domain R5-IYG (Homo sapiens, UniProt Q14671 828-1176, C1007I;R1008Y;Q1011G)
How it was run: as §1

[11] = target: PUM1 PUF domain R4-GRN (Homo sapiens, UniProt Q14671 828-1176, N971G;H972R;Q975N)
How it was run: as §1

[12] = target: PUM1 PUF domain R4-APF (Homo sapiens, UniProt Q14671 828-1176, N971A;H972P;Q975F)
How it was run: as §1

[13] = target: PUM1 PUF domain R3-VYW (Homo sapiens, UniProt Q14671 828-1176, C935V;R936Y;Q939W)
How it was run: as §1

[14] = target: T1, PUM1 PUF domain R6-DFE (Homo sapiens, UniProt Q14671 828-1176, N1043D;Y1044F;Q1047E)
T1 sequence: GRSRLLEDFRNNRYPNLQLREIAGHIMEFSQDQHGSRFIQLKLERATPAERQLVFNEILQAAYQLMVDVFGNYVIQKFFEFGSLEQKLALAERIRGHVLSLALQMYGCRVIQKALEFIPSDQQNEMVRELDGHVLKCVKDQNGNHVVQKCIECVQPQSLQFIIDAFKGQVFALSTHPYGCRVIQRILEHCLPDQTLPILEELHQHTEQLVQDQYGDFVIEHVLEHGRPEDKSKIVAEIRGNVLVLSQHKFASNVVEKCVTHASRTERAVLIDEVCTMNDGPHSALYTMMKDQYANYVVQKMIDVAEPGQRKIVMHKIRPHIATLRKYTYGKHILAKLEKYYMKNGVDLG
How it was run: as §1

Chain of PUM1 PUF domain R8-TYK (Q14671 828-1176 N1122T/Q1126K): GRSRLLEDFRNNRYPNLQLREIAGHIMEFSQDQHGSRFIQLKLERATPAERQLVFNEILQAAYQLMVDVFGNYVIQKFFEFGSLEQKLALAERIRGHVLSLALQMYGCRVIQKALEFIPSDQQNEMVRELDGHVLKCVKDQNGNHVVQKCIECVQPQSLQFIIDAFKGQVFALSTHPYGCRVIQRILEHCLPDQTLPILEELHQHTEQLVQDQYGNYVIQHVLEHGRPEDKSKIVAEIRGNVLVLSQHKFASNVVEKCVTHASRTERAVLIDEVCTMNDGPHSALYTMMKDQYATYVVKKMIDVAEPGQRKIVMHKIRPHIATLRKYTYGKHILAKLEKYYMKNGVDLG
Chain of PUM1 PUF domain R5-GMR (Q14671 828-1176 C1007G/R1008M/Q1011R): as the sequence (Q14671 828-1176 N1122T/Q1126K) above, with C180G, R181M, Q184R, T295N, K299Q counted along it
Chain of PUM1 PUF domain R1-YMR (Q14671 828-1176 S863Y/R864M/Q867R): as the sequence (Q14671 828-1176 N1122T/Q1126K) above, with S36Y, R37M, Q40R, T295N, K299Q counted along it
Chain of PUM1 PUF domain R4-PFV (Q14671 828-1176 N971P/H972F/Q975V): as the sequence (Q14671 828-1176 N1122T/Q1126K) above, with N144P, H145F, Q148V, T295N, K299Q counted along it

With “GGCUAGAACUAGUGGAUCCCCCGGCGCCCGGCGGCUCGAGCCCGGGUAAGUGUAAAUUGUCUGCAUGCCGCCGGGCGCCAUGCCUGCAGGUCGACUCUAGAAAACAUG” the binding signal [1] was 4.12 log2 enrichment (interaction score).

“GGCUAGAACUAGUGGAUCCCCCGGCGCCCGGCGGCUCGAGCCCGGGUAAGUGUCAAUAGUCUGCAUGCCGCCGGGCGCCAUGCCUGCAGGUCGACUCUAGAAAACAUG” was tested, and the binding signal [2] was 2.1 log2 enrichment (interaction score) and the binding signal [3] was 3.28 log2 enrichment (interaction score).

In the case of “GGCUAGAACUAGUGGAUCCCCCGGCGCCCGGCGGCUCGAGCCCGGGUAAGCGUAAAUAGUCUGCAUGCCGCCGGGCGCCAUGCCUGCAGGUCGACUCUAGAAAACAUG”, the binding signal [4] is reported as 5.39 log2 enrichment (interaction score) and the binding signal [5] is reported as 2.07 log2 enrichment (interaction score).

In the case of “GGCUAGAACUAGUGGAUCCCCCGGCGCCCGGCGGCUCGAGCCCGGGUAAGUCUAAAUAGUCUGCAUGCCGCCGGGCGCCAUGCCUGCAGGUCGACUCUAGAAAACAUG”, the binding signal [6] is reported as 3.94 log2 enrichment (interaction score) and the binding signal [7] is reported as 5.65 log2 enrichment (interaction score).

“GGCUAGAACUAGUGGAUCCCCCGGCGCCCGGCGGCUCGAGCCCGGGUAAGUGUAAAUAGUCUGCAUGCCGCCGGGCGCCAUGCCUGCAGGUCGACUCUAGAAAACAUG” was tested, and the binding signal [4] was 3.88 log2 enrichment (interaction score), the binding signal [8] was 6.08 log2 enrichment (interaction score) and the binding signal [1] was 2.85 log2 enrichment (interaction score). The binding signal [9] was 2.14 log2 enrichment (interaction score), the binding signal [10] was 4.13 log2 enrichment (interaction score) and the binding signal [11] was 2.76 log2 enrichment (interaction score). For the same sequence, the binding signal [12] was 3.52 log2 enrichment (interaction score), the binding signal [13] was 6.32 log2 enrichment (interaction score) and the binding signal [2] was 3.16 log2 enrichment (interaction score). The binding signal [3] was 0.88 log2 enrichment (interaction score) and the binding signal [5] was 2.62 log2 enrichment (interaction score).

With “GGCUAGAACUAGUGGAUCCCCCGGCGCCCGGCGGCUCGAGCCCGGGUAAGUGGAAAUAGUCUGCAUGCCGCCGGGCGCCAUGCCUGCAGGUCGACUCUAGAAAACAUG” the binding signal [14] was 2.5 log2 enrichment (interaction score).

In the case of “GGCUAGAACUAGUGGAUCCCCCGGCGCCCGGCGGCUCGAGCCCGGGUAAGGGUAAAUAGUCUGCAUGCCGCCGGGCGCCAUGCCUGCAGGUCGACUCUAGAAAACAUG”, the binding signal [5] is reported as 3.38 log2 enrichment (interaction score).
